# Legend:
# Assay in all cases: DAPPL (digital affinity profiling via proximity ligation, sequencing); 10 mM Tris-HCl pH 7.5, 50 mM NaCl, 1 mM DTT, 4% glycerol, room temperature, 30 min; GST-TFs on glutathione beads, 16-mer random dsDNA library, 0.1% formaldehyde crosslink after washing; high values mean tight binding
# FEV = target: T1, FEV (Homo sapiens, UniProt Q99581 1-238); conditions: protein: recombinant; tags: N-terminal GST; dsDNA, one strand shown
# T1 sequence: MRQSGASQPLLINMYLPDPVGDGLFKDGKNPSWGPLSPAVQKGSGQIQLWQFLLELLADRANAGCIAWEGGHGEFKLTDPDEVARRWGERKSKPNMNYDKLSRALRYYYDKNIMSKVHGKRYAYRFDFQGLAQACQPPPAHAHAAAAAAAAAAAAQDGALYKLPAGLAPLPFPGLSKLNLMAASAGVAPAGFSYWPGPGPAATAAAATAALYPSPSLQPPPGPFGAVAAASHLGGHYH
# Outline: (§1)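 Pools of DNA-barcoded human transcription factors, expressed in yeast as GST fusions on glutathione beads and combined with a tag-only sample, were incubated with 200 nmole of a 16-mer random double-stranded DNA library. Incubation took 30 min at room temperature in Tris/NaCl/DTT/glycerol buffer and was followed by washing, 0.1% formaldehyde crosslinking, proximity ligation (BsaI/T4 ligase, 1 h, 37 °C), PCR amplification and sequencing on an Illumina NextSeq500. Binding signal is the ratio of a hexamer's read frequency for a factor to its frequency for the tag-only sample.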
# ETV5 = ETV5 (Homo sapiens, UniProt P41161 1-510); conditions: protein: recombinant; tags: N-terminal GST; dsDNA, one strand shown
# Outline: as §1
# HSF1 = HSF1 (Homo sapiens, UniProt Q00613 1-529); conditions: protein: recombinant; tags: N-terminal GST; chain copies: 3; dsDNA, one strand shown
# Outline: as §1
# SPIC = target: T2, SPIC (Homo sapiens, UniProt Q8N5J4 1-248); conditions: protein: recombinant; tags: N-terminal GST; dsDNA, one strand shown
# T2 sequence: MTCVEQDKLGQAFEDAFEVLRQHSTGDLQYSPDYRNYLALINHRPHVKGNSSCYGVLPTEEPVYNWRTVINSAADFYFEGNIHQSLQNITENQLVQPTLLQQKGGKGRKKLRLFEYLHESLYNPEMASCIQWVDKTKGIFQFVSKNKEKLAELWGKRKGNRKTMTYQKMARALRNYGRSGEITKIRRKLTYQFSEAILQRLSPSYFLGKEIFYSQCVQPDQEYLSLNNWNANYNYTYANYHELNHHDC
# Outline: as §1
# ELF4 = ELF4 (Homo sapiens, UniProt Q99607 1-663); conditions: protein: recombinant; tags: N-terminal GST; dsDNA, one strand shown
# Outline: as §1
# ELK4 = target: T3, ELK4 (Homo sapiens, UniProt P28324-2 1-405); conditions: protein: recombinant; tags: N-terminal GST; dsDNA, one strand shown
# T3 sequence: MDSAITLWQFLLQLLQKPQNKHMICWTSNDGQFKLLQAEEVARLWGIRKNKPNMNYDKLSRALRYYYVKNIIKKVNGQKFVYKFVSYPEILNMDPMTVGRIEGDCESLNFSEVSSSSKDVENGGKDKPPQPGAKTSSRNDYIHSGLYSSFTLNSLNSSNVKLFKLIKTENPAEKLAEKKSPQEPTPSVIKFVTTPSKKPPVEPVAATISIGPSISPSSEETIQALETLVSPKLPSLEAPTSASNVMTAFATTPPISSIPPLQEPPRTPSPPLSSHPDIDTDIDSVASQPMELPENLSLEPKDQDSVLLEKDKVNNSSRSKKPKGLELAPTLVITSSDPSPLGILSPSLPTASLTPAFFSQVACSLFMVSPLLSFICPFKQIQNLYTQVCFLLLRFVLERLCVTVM
# Outline: as §1
# ETV2 = target: T4, ETV2 (Homo sapiens, UniProt O00321 1-342); conditions: protein: recombinant; tags: N-terminal GST; dsDNA, one strand shown
# T4 sequence: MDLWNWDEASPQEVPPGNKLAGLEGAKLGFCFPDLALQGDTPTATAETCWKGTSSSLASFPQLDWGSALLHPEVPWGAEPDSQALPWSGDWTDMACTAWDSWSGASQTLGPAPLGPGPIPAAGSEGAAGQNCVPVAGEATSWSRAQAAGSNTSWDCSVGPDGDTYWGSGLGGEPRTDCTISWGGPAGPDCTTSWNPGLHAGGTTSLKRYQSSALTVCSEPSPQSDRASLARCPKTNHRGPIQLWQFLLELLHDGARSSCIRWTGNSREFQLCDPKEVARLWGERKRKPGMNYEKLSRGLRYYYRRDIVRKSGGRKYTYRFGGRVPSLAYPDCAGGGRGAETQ
# Outline: as §1
# ELF3 = target: T5, ELF3 (Homo sapiens, UniProt P78545 1-371); conditions: protein: recombinant; tags: N-terminal GST; dsDNA, one strand shown
# T5 sequence: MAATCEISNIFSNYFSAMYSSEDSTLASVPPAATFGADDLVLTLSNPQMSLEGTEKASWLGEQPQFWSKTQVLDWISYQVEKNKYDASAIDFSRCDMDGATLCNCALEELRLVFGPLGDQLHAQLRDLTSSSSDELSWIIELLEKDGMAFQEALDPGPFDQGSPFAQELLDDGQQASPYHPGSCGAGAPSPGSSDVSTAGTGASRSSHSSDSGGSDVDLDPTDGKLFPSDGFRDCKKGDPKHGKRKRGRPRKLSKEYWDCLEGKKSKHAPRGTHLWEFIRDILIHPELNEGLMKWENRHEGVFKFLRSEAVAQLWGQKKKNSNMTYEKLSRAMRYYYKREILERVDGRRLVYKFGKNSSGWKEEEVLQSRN
# Outline: as §1
# CRX = CRX (Homo sapiens, UniProt O43186 1-299); conditions: protein: recombinant; tags: N-terminal GST; dsDNA, one strand shown
# Outline: as §1
# ETV1 = ETV1 (Homo sapiens, UniProt P50549 1-477); conditions: protein: recombinant; tags: N-terminal GST; dsDNA, one strand shown
# Outline: as §1
# ERF = target: T6, ERF (Homo sapiens, UniProt P50548 1-548); conditions: protein: recombinant; tags: N-terminal GST; dsDNA, one strand shown
# T6 sequence: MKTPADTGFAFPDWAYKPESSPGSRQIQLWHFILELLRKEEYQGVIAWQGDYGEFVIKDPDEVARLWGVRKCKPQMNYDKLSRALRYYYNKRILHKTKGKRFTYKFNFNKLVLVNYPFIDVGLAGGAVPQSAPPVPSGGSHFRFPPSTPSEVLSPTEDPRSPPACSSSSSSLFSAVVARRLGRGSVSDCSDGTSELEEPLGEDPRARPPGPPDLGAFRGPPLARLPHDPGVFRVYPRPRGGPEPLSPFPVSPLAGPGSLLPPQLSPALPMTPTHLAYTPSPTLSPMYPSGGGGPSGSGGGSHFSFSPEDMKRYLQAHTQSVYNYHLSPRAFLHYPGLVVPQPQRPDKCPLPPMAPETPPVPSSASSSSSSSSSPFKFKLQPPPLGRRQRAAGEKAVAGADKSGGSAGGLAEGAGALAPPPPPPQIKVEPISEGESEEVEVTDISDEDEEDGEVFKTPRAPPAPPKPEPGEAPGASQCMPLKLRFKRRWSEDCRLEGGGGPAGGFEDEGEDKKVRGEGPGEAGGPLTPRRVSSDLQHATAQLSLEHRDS
# Outline: as §1
# ETV3L = target: T7, ETV3L (Homo sapiens, UniProt Q6ZN32 1-361); conditions: protein: recombinant; tags: N-terminal GST; dsDNA, one strand shown
# T7 sequence: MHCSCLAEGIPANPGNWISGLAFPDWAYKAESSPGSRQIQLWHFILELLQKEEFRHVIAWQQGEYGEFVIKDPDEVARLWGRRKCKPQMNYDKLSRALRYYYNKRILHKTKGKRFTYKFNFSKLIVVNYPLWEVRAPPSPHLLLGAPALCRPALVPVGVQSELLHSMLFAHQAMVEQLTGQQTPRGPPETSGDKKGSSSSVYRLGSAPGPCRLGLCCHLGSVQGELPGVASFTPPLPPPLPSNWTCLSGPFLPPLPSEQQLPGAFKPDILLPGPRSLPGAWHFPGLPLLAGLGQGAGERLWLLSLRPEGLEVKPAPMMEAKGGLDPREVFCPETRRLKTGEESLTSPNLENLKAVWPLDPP
# Outline: as §1
# ETS2 = target: T8, ETS2 (Homo sapiens, UniProt P15036 1-469); conditions: protein: recombinant; tags: N-terminal GST; dsDNA, one strand shown
# T8 sequence: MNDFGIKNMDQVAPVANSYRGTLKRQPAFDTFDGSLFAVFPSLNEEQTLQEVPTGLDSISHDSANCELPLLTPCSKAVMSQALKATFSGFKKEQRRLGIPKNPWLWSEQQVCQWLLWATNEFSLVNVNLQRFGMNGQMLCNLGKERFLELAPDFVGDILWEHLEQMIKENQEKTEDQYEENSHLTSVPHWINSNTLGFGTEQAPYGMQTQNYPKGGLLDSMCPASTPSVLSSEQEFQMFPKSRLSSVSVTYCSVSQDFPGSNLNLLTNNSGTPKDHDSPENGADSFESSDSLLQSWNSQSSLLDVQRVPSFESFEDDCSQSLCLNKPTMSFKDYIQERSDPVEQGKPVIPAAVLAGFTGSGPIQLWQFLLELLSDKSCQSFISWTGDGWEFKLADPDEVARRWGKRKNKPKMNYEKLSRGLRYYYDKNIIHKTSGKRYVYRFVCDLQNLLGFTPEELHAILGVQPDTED
# Outline: as §1
# SPDEF = target: T9, SPDEF (Homo sapiens, UniProt O95238 1-335); conditions: protein: recombinant; tags: N-terminal GST; dsDNA, one strand shown
# T9 sequence: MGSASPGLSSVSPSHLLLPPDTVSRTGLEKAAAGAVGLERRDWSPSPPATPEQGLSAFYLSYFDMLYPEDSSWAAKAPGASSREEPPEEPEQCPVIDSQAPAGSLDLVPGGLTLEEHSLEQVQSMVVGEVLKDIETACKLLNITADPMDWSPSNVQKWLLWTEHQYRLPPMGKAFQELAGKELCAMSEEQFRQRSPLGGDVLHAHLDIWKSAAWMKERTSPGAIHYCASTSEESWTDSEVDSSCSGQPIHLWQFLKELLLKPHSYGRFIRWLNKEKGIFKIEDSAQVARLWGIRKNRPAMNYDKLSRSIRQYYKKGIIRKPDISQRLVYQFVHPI
# Outline: as §1
# ETV7 = target: T10, ETV7 (Homo sapiens, UniProt Q9Y603 1-341); conditions: protein: recombinant; tags: N-terminal GST; dsDNA, one strand shown
# T10 sequence: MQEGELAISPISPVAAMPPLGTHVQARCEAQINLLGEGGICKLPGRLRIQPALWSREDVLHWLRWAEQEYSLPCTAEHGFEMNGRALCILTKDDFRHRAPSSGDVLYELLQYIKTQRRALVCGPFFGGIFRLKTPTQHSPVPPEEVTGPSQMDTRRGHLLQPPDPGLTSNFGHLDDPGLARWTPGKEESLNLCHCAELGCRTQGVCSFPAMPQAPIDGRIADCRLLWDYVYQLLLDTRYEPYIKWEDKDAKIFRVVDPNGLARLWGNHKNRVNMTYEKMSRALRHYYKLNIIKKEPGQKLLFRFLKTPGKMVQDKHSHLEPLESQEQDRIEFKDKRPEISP
# Outline: as §1
# ELF5 = target: T11, ELF5 (Homo sapiens, UniProt Q9UKW6-2 1-255); conditions: protein: recombinant; tags: N-terminal GST; dsDNA, one strand shown
# T11 sequence: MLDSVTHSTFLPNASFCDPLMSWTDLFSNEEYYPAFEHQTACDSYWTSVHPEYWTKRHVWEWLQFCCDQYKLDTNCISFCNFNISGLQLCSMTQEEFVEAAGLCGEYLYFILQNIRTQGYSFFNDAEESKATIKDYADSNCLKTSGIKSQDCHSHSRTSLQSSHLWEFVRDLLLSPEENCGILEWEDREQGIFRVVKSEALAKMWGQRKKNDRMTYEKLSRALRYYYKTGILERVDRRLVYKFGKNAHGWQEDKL
# Outline: as §1
# ETV3 = target: T12, ETV3 (Homo sapiens, UniProt P41162-2 1-143); conditions: protein: recombinant; tags: N-terminal GST; dsDNA, one strand shown
# T12 sequence: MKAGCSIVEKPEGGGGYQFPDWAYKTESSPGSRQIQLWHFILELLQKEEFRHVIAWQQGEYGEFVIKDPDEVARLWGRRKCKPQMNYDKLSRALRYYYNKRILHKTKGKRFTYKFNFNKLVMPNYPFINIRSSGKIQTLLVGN
# Outline: as §1
# ETV6 = ETV6 (Homo sapiens, UniProt P41212 1-452); conditions: protein: recombinant; tags: N-terminal GST; dsDNA, one strand shown
# Outline: as §1
# Sequence of ETV6 (P41212 whole entry): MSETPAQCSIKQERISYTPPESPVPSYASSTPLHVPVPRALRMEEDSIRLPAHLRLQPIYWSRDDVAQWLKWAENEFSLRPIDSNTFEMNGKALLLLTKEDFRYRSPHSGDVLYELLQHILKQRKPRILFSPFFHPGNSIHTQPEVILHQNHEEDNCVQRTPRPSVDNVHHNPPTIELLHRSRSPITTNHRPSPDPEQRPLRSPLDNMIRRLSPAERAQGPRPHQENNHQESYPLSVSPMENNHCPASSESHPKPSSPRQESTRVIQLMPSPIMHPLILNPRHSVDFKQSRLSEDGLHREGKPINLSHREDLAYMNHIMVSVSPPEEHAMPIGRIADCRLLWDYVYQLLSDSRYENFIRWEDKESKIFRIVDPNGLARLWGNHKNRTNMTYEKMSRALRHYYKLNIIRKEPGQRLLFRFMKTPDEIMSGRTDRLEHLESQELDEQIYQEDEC
# Sequence of CRX (O43186 whole entry): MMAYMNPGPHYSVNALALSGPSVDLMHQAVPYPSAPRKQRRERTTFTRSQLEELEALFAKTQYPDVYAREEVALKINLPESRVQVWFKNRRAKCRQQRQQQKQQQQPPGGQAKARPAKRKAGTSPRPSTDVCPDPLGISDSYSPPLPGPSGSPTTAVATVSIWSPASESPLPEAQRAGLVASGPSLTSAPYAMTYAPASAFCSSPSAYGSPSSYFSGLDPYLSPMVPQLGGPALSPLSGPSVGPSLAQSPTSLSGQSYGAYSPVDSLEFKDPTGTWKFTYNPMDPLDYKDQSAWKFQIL
# Sequence of ETV5 (P41161 whole entry): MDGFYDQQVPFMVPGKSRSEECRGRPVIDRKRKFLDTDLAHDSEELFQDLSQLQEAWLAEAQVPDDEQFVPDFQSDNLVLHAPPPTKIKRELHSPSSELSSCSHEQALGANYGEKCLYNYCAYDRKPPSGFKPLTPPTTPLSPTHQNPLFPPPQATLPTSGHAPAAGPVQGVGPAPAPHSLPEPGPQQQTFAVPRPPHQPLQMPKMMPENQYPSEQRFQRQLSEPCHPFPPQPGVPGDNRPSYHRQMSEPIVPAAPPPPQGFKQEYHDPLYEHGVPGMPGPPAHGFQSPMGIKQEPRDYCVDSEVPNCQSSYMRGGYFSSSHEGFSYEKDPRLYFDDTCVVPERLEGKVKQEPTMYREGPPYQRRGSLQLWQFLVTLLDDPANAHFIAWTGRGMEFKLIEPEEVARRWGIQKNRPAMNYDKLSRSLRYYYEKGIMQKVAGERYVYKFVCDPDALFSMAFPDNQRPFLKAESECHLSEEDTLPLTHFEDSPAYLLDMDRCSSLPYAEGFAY
# Sequence of ETV1 (P50549 whole entry): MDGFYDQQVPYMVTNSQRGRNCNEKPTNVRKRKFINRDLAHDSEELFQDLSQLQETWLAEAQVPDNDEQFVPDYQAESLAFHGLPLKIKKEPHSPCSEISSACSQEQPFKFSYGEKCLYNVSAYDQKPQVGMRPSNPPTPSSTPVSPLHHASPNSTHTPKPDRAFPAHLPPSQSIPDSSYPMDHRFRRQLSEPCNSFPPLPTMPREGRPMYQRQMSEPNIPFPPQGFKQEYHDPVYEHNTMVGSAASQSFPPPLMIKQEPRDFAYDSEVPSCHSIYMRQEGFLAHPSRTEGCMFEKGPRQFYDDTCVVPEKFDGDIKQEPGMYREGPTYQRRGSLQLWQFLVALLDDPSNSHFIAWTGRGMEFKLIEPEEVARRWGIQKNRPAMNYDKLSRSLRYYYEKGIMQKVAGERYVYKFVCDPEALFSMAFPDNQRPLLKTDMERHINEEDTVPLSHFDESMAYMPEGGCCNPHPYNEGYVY
# Sequence of ELF4 (Q99607 whole entry): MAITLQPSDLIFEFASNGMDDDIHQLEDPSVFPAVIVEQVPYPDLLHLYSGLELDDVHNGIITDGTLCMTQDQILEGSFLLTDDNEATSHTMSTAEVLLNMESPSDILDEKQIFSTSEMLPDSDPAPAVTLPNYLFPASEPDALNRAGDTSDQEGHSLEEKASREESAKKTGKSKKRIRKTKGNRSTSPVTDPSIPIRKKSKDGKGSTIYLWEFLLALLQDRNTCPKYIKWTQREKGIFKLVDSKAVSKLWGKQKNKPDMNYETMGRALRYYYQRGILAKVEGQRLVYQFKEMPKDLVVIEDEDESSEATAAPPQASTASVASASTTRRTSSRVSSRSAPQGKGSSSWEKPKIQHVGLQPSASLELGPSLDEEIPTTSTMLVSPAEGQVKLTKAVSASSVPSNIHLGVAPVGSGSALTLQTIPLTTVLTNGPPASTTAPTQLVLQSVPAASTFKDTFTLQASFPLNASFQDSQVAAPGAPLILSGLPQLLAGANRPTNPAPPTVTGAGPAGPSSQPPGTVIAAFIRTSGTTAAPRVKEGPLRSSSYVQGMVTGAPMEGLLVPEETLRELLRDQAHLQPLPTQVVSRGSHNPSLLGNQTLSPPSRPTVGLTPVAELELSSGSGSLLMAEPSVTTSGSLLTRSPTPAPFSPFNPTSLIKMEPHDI
# Sequence of HSF1 (Q00613 whole entry): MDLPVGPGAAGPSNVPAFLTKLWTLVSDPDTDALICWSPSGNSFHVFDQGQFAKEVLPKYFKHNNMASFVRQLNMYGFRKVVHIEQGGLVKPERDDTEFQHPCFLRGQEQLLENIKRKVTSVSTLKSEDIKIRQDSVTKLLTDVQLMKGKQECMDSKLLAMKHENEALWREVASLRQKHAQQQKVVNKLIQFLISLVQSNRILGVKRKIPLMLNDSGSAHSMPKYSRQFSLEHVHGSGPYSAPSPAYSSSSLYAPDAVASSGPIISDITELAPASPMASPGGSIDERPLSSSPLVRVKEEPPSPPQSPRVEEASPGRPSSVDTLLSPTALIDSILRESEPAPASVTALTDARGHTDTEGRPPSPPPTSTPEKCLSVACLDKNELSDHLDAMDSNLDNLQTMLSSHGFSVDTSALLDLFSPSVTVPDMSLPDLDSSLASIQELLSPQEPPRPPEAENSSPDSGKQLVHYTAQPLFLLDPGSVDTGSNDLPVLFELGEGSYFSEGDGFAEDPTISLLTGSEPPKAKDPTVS
sequence,measurement,setting,value
TCACTG,binding signal,FEV,"1.22 fold enrichment (6-mer frequency, TF over GST control)"
same,binding signal,ETV5,"1.15 fold enrichment (6-mer frequency, TF over GST control)"
same,binding signal,HSF1,"1.15 fold enrichment (6-mer frequency, TF over GST control)"
same,binding signal,SPIC,"1.24 fold enrichment (6-mer frequency, TF over GST control)"
same,binding signal,ELF4,"1.17 fold enrichment (6-mer frequency, TF over GST control)"
same,binding signal,ELK4,"1.14 fold enrichment (6-mer frequency, TF over GST control)"
same,binding signal,ETV2,"1.15 fold enrichment (6-mer frequency, TF over GST control)"
same,binding signal,ELF3,"1.48 fold enrichment (6-mer frequency, TF over GST control)"
same,binding signal,CRX,"1.09 fold enrichment (6-mer frequency, TF over GST control)"
same,binding signal,ETV1,"1.21 fold enrichment (6-mer frequency, TF over GST control)"
same,binding signal,ERF,"1.17 fold enrichment (6-mer frequency, TF over GST control)"
same,binding signal,ETV3L,"1.4 fold enrichment (6-mer frequency, TF over GST control)"
same,binding signal,ETS2,"1.28 fold enrichment (6-mer frequency, TF over GST control)"
same,binding signal,SPDEF,"1.16 fold enrichment (6-mer frequency, TF over GST control)"
same,binding signal,ETV7,"1.3 fold enrichment (6-mer frequency, TF over GST control)"
same,binding signal,ELF5,"1.17 fold enrichment (6-mer frequency, TF over GST control)"
same,binding signal,ETV3,"1.16 fold enrichment (6-mer frequency, TF over GST control)"
same,binding signal,ETV6,"1.2 fold enrichment (6-mer frequency, TF over GST control)"

# From publication PMC7862700, “An all-to-all approach to the identification of sequence-specific readers for epigenetic DNA modifications on cytosine”
